Drawing on PubChem BioAssay (NCATS), this text covers activity change, negative = inhibition for 27 compounds.

Each structure is given as a SMILES string. Records with an inconclusive call do not appear. Calls of active or inactive are those of the source. Calls come from the whole dose curve. Starred links: 1 amine or outer side, 2 acyl side, 3 side chain; linkers in the order of their positions; H or OH if unused. Positions of bridges follow the written chain, without caps; N, C: chain ends. Bridge positions count the residues as written; N and C are the ends. Non-standard residues stand in square brackets, D forms with d. Square brackets hold non-standard residues; d marks the D form. Residues, ends and D or L forms follow the SMILES beside them. Peptide text beside a SMILES is read from it. * marks the point of attachment. *: point of attachment. Ileψ(thiazoline)Cys = CC[C@H](C)[C@H](N)C1=N[C@H](C(=O)*)CS1; X1 = NC1=N[C@@H](O)C[C@@H]([C@@H](N[*:1])C(=O)[*:2])N1; ΔAla(Z-3-ureido) = NC(=O)N/C=C(\N)C(=O)O; d(aIle) = CC[C@H](C)[C@@H](N)C(=O)O; β3hOrn = NCCC[C@H](N)CC(=O)*; dOrn = NCCC[C@@H](N)C(=O)O; Dap = NC[C@H](N)C(=O)O
% is set by controls: 0 for no effect and ±100 for the full control effect.

The nature of this assay: qHTS Assay for Lipid Storage Modulators (AID 1519). The settings on record: Drosophila S3 cells, BODIPY lipid droplet/cell ratio, laser cytometry; at 25.7 µM (top of the series); cells loaded with oleic acid. A digest of the protocol:
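Cells seeded at 5,000 per well were treated with compounds over a concentration series and loaded with oleic acid (400 uM, as added). Lipid droplet fluorescence (488 nm excitation, 500-530 nm channel) was read by laser-scanning cytometry and normalized to 20 uM Triacsin C.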
For `CC[C@]1(c2ccccc2)NC(=O)N(C)C1=O`, the activity change, negative = inhibition was 0.43% (inactive). Regarding `CN1CCO[C@H](c2ccccc2)c2ccccc2C1`, the activity change, negative = inhibition is -1.73% (inactive). The value for `C[C@H](CCC(=O)O)[C@H]1CC[C@@H]2[C@@H]3[C@@H](O)C[C@H]4C[C@@H](O)CC[C@@]4(C)[C@H]3CC[C@@]21C` was -0.554% (inactive); that for `C=CCO[C@@H](Cn1ccnc1)c1ccc(Cl)cc1Cl` was -0.8% (inactive). As to `CN(C/C=C\c1ccccc1)Cc1cccc2ccccc12`, the activity change, negative = inhibition is -0.644% (inactive). In the case of `CC(C)(CO)[C@H](O)C(=O)NCCC(=O)O`, the activity change, negative = inhibition was -0.81% (inactive). With `C[N+]1(C)CC[C@@H](OC(=O)[C@@](O)(c2ccccc2)C2CCCC2)C1`, the activity change, negative = inhibition is -2.8% (inactive). The value for `CCN(CCCCOC(=O)c1ccc(OC)c(OC)c1)[C@@H](C)Cc1ccc(OC)cc1` was -1.1% (inactive); that for `O=C(O)c1cc2ccccc2c(Cc2cc3ccccc3c(C(=O)O)c2O)c1O` (tested in a mixture with another compound) was 1.36% (inactive); that for `C[C@H](NCCC(c1ccccc1)c1ccccc1)c1ccccc1` was -3.52% (inactive). As to `CCC(=O)OCC(=O)[C@@]1(OC(=O)CC)[C@H](C)C[C@@H]2[C@@H]3[C@H]([C@@H](O)C[C@@]21C)[C@]1(C)C=CC(=O)C=C1C[C@@H]3Cl`, the activity change, negative = inhibition was -4.84% (inactive). Regarding `C[C@H](C(=O)O)c1cccc(Oc2ccccc2)c1`, the activity change, negative = inhibition is 0.849% (inactive). As for `NCCC[C@H](N)CC(=O)N[C@H]1CNC(=O)[C@@H]([C@@H]2C[C@H](O)N=C(N)N2)NC(=O)/C(=C/NC(N)=O)NC(=O)[C@@H](CO)NC(=O)[C@@H](CO)NC1=O` (β3hOrn-[Dap][dS][dS][ΔAla(Z-3-ureido)][X1]; lactam 1-C), the activity change, negative = inhibition is 0.925% (inactive). As to `CC1(C)[C@@H](OC(=O)CCC(=O)O)CC[C@@]2(C)[C@H]1CC[C@@]1(C)[C@H]2C(=O)C=C2[C@H]3C[C@](C)(C(=O)O)CC[C@]3(C)CC[C@@]21C`, the activity change, negative = inhibition was -0.623% (inactive). Turning to `CCOC(=O)O[C@@H](C)OC(=O)[C@@H]1N2C(=O)[C@@H](NC(=O)[C@@H](N)c3ccccc3)[C@H]2SC1(C)C`, the activity change, negative = inhibition was -1.29% (inactive). Regarding `C#C[C@@]1(OC(C)=O)CC[C@@H]2[C@@H]3CCC4=C[C@@H](OC(C)=O)CC[C@H]4[C@H]3CC[C@]21C`, the activity change, negative = inhibition was -2.38% (inactive). With `CC#C[C@@]1(O)CC[C@H]2[C@@H]3CCC4=CC(=O)CCC4=C3[C@H](c3ccc(N(C)C)cc3)C[C@]21C`, the activity change, negative = inhibition was 0.174% (inactive).

`Cc1ccsc1/C=C\C1=NCCCN1C`: the activity change, negative = inhibition was -1.64% (inactive).

On to `Cc1cccc(CN2CCN([C@@H](c3ccccc3)c3ccc(Cl)cc3)CC2)c1`, for which the activity change, negative = inhibition is -11.4% (inactive). The figure for `C[C@@H]1[C@H]2CC[C@@H]3[C@@H]4CC=C5C[C@@H](N(C)C)CC[C@]5(C)[C@@H]4CC[C@@]32CN1C` is -1.08% (inactive). For the compound `Nc1nc(=S)c2ncn([C@H]3O[C@@H](CO)[C@@H](O)[C@@H]3O)c2[nH]1`, the activity change, negative = inhibition is -1.4% (inactive). `C#C[C@]1(O)CC[C@@H]2[C@H]3CCC4=CCCC[C@@H]4[C@@H]3CC[C@@]21C`: the activity change, negative = inhibition was -4.16% (inactive). As to `CC[C@H](C)[C@H](N)C1=N[C@H](C(=O)N[C@@H](CC(C)C)C(=O)N[C@@H](CCC(=O)O)C(=O)N[C@@H](C(=O)N[C@H]2CCCCNC(=O)[C@@H](CC(N)=O)NC(=O)[C@@H](CC(=O)O)NC(=O)[C@@H](Cc3cnc[nH]3)NC(=O)[C@@H](Cc3ccccc3)NC(=O)[C@@H]([C@@H](C)CC)NC(=O)[C@@H](CCCN)NC2=O)[C@@H](C)CC)CS1` ({Ileψ(thiazoline)Cys}-LE[d(aIle)]K[dOrn][d(aIle)][dF][dH][dD][dN]; lactam 4-C), the activity change, negative = inhibition was -0.807% (inactive). For `CC1(C)S[C@@H]2[C@H](NC(=O)[C@@H](N)c3ccc(O)cc3)C(=O)N2[C@H]1C(=O)O`, the activity change, negative = inhibition is -0.615% (inactive). On to `C[C@H](CCC(=O)O)[C@H]1CC[C@@H]2[C@H]3[C@@H](CC[C@@]21C)[C@]1(C)CC[C@H](O)C[C@@H]1C[C@@H]3O`, for which the activity change, negative = inhibition was 0.999% (inactive).

Take `O=C(O)[C@@H](O)[C@@H](O)[C@@H](O[C@H]1O[C@@H](CO)[C@@H](O)[C@@H](O)[C@@H]1O)[C@@H](O)CO`: the activity change, negative = inhibition is -0.529% (inactive). The figure for `O=C(N[C@@H](CO)[C@@H](O)c1ccc([N+](=O)[O-])cc1)C(Cl)Cl` is -1.53% (inactive).
